The list is not random: actives were taken first. Their share in the collection is about 8.3%.
HCV inhibitor: HCV inhibition. 3.4% of 340,000 active. Potency, µM (series often up to 41.8 µM), hits mostly inhibitors. Huh7.5.1 HCVcc-Cre infection, luciferase reporter, 44 h
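After 44 h co-culture of compound, cells and HCVcc-Cre (~0.5 moi), substrate is added for 15 min at room temperature and luciferase measured over 15 sec. Cells were seeded at 1,000/well and pre-cultured 4 h.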
FMDV inh: antivirals against foot and mouth disease virus | AID 1159524 | Potency, µM (series often up to 57.9 µM), actives largely listed as inhibitors | 1.2% of 410,000 active | FMDV antiviral cell-based qHTS; calls by dose curve; tested in HEK293T cells; also: read-out not given here; nearly all actives have a fitted effect of over 45% in size
Marburg entry inh: inhibitors of Marburg virus binding or cell entry | Marburg virus pseudotyped entry inhibition, cell reporter | Potency, µM (titrated, usually from 37.8 µM), most hits filed as inhibitors | 1.8% of 300,000 active | AID 540276; calls by dose curve; tested in HEK293 cells
LASV entry inh: Lassa virus entry inhibition | 1.2% of 300,000 active | AID 540256 | Potency, µM (titrated, usually from 37.9 µM), actives largely listed as inhibitors | Lassa virus pseudotype entry inhibition, cell reporter; calls by dose curve; tested in HEK293 cells; also: nearly all actives have a fitted effect of over 50% in size
HCMV inh: human cytomegalovirus inhibition | HFF cells, HCMV-luciferase reporter, 72 h; hits give low values | activity change, negative = inhibition, % at 57.5 µM | 4.5% of 410,000 active | AID 1259415; in the data active = activity change below about -60%; inconclusive = no clear call, values can overlap the other calls; inactive = above about -39%
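Inhibition of viral replication was scored as loss of reporter luminescence in HFFs infected with HCMV-luciferase (MOI 1 PFU/cell) for 72 h; compounds tested at 2 doses, normalized to buffer and Salinomycin controls.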
Giardia FBPA inh-1: Giardia lamblia aldolase inhibition; A8B2U2; purified Giardia FBPA; Potency, µM (series often up to 59.6 µM), actives largely listed as inhibitors; 0.71% of 290,000 active; AID 2451; also: nearly all actives have a fitted effect of over 55% in size
Target sequence (A8B2U2 whole entry, looked up): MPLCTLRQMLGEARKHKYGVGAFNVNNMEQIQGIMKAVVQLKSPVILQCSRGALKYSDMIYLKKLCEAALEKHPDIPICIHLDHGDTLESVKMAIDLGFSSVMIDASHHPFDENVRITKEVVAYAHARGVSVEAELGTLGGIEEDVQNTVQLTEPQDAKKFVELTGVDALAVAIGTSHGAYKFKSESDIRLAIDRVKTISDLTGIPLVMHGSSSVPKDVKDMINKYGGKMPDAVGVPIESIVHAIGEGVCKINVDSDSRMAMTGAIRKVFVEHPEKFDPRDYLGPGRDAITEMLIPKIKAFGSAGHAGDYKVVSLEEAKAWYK
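40 nM FBPA preincubated 10 min at RT with compound (up to 57.5 uM final), then substrate plus GAPDH/TPI/NAD/arsenate coupling and diaphorase/resazurin added. Fluorescence read after 20 min at RT, 525/598 nm.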
Giardia growth: blocks growth of Giardia lamblia trophozoites | shares compounds with Giardia FBPA inh-1 | Giardia lamblia trophozoite growth inhibition | Potency, µM (series often up to 57.5 µM), most hits filed as inhibitors | 5% of 1,500 active | AID 2785;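 also: trophozoites exposed to compound for 48 h at 37 °C; nearly all actives have a fitted effect of over 70% in size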
Mammal cell tox: counter-screen for Giardia aldolase inhibitors: mammalian cell toxicity | shares compounds with Giardia FBPA inh-1 | mammalian cell viability counter-screen, qHTS | Potency, µM (titrated, usually from 57.5 µM), actives largely listed as inhibitors | 4% of 1,500 active | AID 2786;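 also: Chinese hamster ovary cells used as mammalian cytotoxicity surrogate; viability measured as cellular ATP by luminescence; compound exposure lasted 48 h before reading; nearly all actives have a fitted effect of over 60% in size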
Giardia FBPA inh-2: confirmation of Giardia fructose-bisphosphate aldolase inhibitors. Potency, µM (doses to about 57.5 µM), actives largely listed as inhibitors. shares compounds with Giardia FBPA inh-1. purified Giardia aldolase enzyme activity, qHTS. 5% of 1,500 active; also: nearly all actives have a fitted effect of over 45% in size
Rabbit FBPA inh: rabbit FBP aldolase inhibition by Giardia aldolase hits | shares compounds with Giardia FBPA inh-1 | Rabbit muscle FBPA enzyme inhibition, selectivity counter-screen | Potency, µM (titrated, usually from 57.5 µM), hits mostly inhibitors | 4% of 1,500 active; also: nearly all actives have a fitted effect of over 60% in size
Target sequence (P00883 whole entry, looked up): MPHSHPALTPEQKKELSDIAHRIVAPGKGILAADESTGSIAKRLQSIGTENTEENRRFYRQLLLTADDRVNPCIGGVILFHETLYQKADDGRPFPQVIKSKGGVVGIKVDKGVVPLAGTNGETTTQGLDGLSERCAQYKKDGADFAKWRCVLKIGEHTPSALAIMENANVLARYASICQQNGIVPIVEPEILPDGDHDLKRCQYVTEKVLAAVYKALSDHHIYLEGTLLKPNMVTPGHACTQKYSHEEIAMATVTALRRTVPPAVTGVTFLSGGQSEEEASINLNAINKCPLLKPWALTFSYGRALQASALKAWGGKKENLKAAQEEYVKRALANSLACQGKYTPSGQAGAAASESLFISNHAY
GAPDH counter: GAPDH inhibition flagged for Giardia aldolase hits | shares compounds with Giardia FBPA inh-1 | GAPDH coupling enzyme counterscreen, biochemical, qHTS | Potency, µM (doses to about 57.5 µM), usual class: inhibitors | 6% of 1,500 active; also: nearly all actives have a fitted effect of over 55% in size
Numbers stand for hits; - = inactive; ? = inconclusive; . = not tested or not shown; [ ] = remark or other dose. Unless noted, calls follow the shape of the dose curve; as a rule, active = well fitted curve in the direction sought with a large enough effect; inconclusive = small, poorly fitted or top-dose-only effect, or another doubt; inactive = no such curve, though single readings can be large; an effect the other way counts as inactive or inconclusive.

SMILES	HCV inhibitor	FMDV inh	Marburg entry inh	LASV entry inh	HCMV inh	Giardia FBPA inh-1	Giardia growth	Mammal cell tox	Giardia FBPA inh-2	Rabbit FBPA inh	GAPDH counter
COc1cc(C(C)C)c2c(c1)S(=O)(=O)N(COc1cc(=O)n3cccc(OCCN4CCCCC4)c3n1)C2=O	.	?	.	.	.	-	.	.	.	.	.
O=C(NC(=S)Nc1ncc(Br)cc1Br)c1ccccc1	-	-	-	-	?	6.3µM	-	-	-	-	-
O=C(Nc1ccccc1)C1=C(N2CCOCC2)/C(=C/c2cccnc2)CC1	-	.	-	-	-	-	.	.	.	.	.
COc1ccc(C(=O)NC(=S)Nc2cccnc2)cc1Cl	-	-	-	-	-	10µM	-[10.4 µM]	-	-	-	-
Cc1ccc(-c2n[nH]c(=S)n2/N=C/c2c(C)[nH]n(-c3ccccc3)c2=O)cc1	-	?	?	-	-	9.98µM	-	-	?	-	-
OCCC1CN(Cc2ccccc2O)CCN1CCCc1ccccc1 (centres undefined)	-	-	.	.	-	-	.	.	.	.	.
C[C@H]1[C@@H](NS(=O)(=O)c2ccc(F)cc2)CC[C@@]23CCCN2C(=O)CCC[C@@H]13	.	.	.	.	-	.	.	.	.	.	.
CC(=O)Oc1ccc(C(=O)Nc2cccc(C(=O)c3cccc(NC(=O)c4ccc(OC(C)=O)cc4)c3)c2)cc1	?	?	?	?	-	-	.	.	.	.	.
Cc1ccc(Nc2nc(NCCO)c3ccccc3n2)cc1C	12.6µM	-	?	-	-	25.1µM	-[10.4 µM]	?	-	-	-
CCN1CCN(CC(=O)N/N=C/c2cc(Br)cs2)CC1	-	-	.	.	-	17.8µM	-	-	-	-	-
CCCN1CCC(N2CCN(c3ccc([N+](=O)[O-])cc3)CC2)CC1	-	-	.	.	-	15.8µM	-[10.4 µM]	-	-	-	-
Cc1ccc(NC(=O)CSc2nc3nc(C)c(Br)cc3[nH]2)cc1F	-	-	.	.	-	17.8µM	?	-	-	-	-
CCOc1ccc(NC(=S)NC(=O)c2cccnc2)c([N+](=O)[O-])c1	-	-	-	-	-	8.9µM	35µM	-	-	-	-
O=C(Nc1ccc(N2CCOCC2)c(Cl)c1)c1ccc(Cl)cc1	10µM	?	-	-	?	15.8µM	?	-	?	?	?
Cc1ccc(C(=O)Nc2ccc(S(=O)(=O)Nc3ncccn3)cc2)cc1[N+](=O)[O-]	-	-	.	.	-	25µM	-[10.4 µM]	-	-	-	-
Cc1cccnc1Nc1nc(-c2ccc(O)c(O)c2)cs1	?	-	-	.	-	9.98µM	-	-	-	-	-
CC(=O)N/N=C/c1c(C)[nH]n(-c2ccccc2)c1=O	-	-	-	-	-	15.8µM	-[10.4 µM]	-	-	-	-
C=CCC(NCc1ccccc1)c1ccc(OC)cc1 (centres undefined)	-	-	-	-	-	14µM	-	-	-	-	-
Cn1[nH]c(-c2ccccc2)c(/C=N/O)c1=O	-	-	-	-	-	15.8µM	-[10.4 µM]	-	-	-	-
CCOc1ccc(/C=N/Nc2nc(=O)[nH]nc2C)cc1OC	-	-	.	.	-	20µM	?	-	-	-	-
COCCNc1cc(-c2ccccc2C(F)(F)F)ncn1	.	-	.	.	.	-	.	.	.	.	.
Cc1cccn2cc(-c3cccc(NC(=O)C(C)C)c3)nc12	.	-	-	-	-	.	.	.	.	.	.
C(=N\Nc1nc(-c2ccccc2)cs1)/c1cccnc1	?	-	?	?	-	-	.	.	.	.	.
COc1cc(C(=O)NC(=S)Nc2ccc(Cl)cn2)cc(OC)c1OC	-	-	.	.	-	10µM	-	-	-	-	-
Cc1nc([N+](=O)[O-])c(Br)n1CC(=O)c1ccc(F)cc1	-	-	?	?	-	-	.	.	.	.	.
SMILES	HCV inhibitor	FMDV inh	Marburg entry inh	LASV entry inh	HCMV inh	Giardia FBPA inh-1	Giardia growth	Mammal cell tox	Giardia FBPA inh-2	Rabbit FBPA inh	GAPDH counter
COCCCn1c(SCc2ccccc2F)nc2c(sc3ccccc32)c1=O	.	-	.	?	-	.	.	.	.	.	.
CS(=O)(=O)Nc1cccc(C2=NN(C(=O)CCC(=O)O)C(c3cccs3)C2)c1 (centres undefined)	-	-	.	.	-	-	.	.	.	.	.
Cn1ncnc2c(=O)n(C)c(=O)nc1-2	0.5µM	1.6µM	.	.	.	0.5µM	13µM	8.9µM	3.2µM	4.5µM	2.5µM
S=C(Nc1ccc2nsnc2c1)N1CCCC1	-	-	-	-	-	6.29µM	-	-	?	?	?
Cc1cccc(Cn2cccc2CNS(=O)(=O)c2ccc(C)c(C)c2)c1	.	-	.	-	-	.	.	.	.	.	.
CCOc1cc(C(=O)NC(=S)Nc2cccnc2)cc(OCC)c1OCC	?	-	?	-	-	11µM	-[10.4 µM]	-	-	-	-
O=C(CNCc1ccccc1)Nc1ccccc1-c1ccccc1	-	-	?	-	-	-	.	.	.	.	.
Cc1cc(C2=NNC(=NC3CC3)SC2)c(C)n1-c1c(C)n(C)n(-c2ccccc2)c1=O	-	-	-	-	-	-	.	.	.	.	.
OC(CN1C2=NCCN2c2ccccc21)c1ccccc1 (centres undefined)	-	-	-	-	-	-	.	.	.	.	.
CN(C)CCCNCC(=O)c1c(-c2ccccc2)n(C)c2ccccc12	-	-	?	-	-	14.1µM	-	-	-	-	-
COc1ccc(C(=O)Nc2cccc([N+](=O)[O-])c2)cc1Br	?	-	?	?	-	.	.	.	.	.	.
COCC(=O)N/N=C/c1c(C)[nH]n(-c2ccccc2)c1=O	-	-	-	-	-	7.06µM	-	-	-	-	-
NS(=O)(=O)c1ccc(NC(=O)CN2C(=O)COc3ccc(Cl)cc32)cc1	.	-	-	-	-	.	.	.	.	.	.
COc1ccc(Br)cc1CN(C)CC(=O)NCc1ccc(F)cc1	-	-	-	-	-	14.1µM	-[10.4 µM]	-	-	-	-
COc1ccc(NC(=O)Cn2c(=O)n(-c3ccccc3)c(=O)c3sccc32)c(OC)c1	-	-	.	.	-	-	.	.	.	.	.
COCc1[nH]c(=S)c(C#N)cc1C(=O)OC	-	-	-	-	-	16µM	-	-	-	-	-
Cc1c(NC(=S)NC(=O)c2cccc(Cl)c2)c(=O)n(-c2ccccc2)n1C	-	-	.	.	-	12.6µM	-	-	-	-	-
O=C(NC(=S)Nc1ccccc1Cl)c1cncc(Br)c1	-	-	-	-	-	6.3µM	?	-	-	-	-
CCOC(=O)C1CCCN(C/C=C/c2ccccc2)C1 (centres undefined)	-	-	-	-	-	15.8µM	-	-	-	-	-
Cc1cc(=O)oc2cc(OCc3cn(CC(=O)c4ccc(O)cc4)nn3)ccc12	.	.	.	-	.	.	.	.	.	.	.
COc1cc(/C=C(\C#N)C(=O)N2CCOCC2)ccc1OCc1ccccc1	-	-	-	.	-	-	.	.	.	.	.
Cc1nnc(NC(=O)CN2CCN(Cc3ccccc3Cl)CC2)s1	-	-	.	.	-	4.47µM	-[10.4 µM]	-	-	-	-
O=C(c1ccccc1Oc1ccc(C(F)(F)F)cc1[N+](=O)[O-])N1CCOCC1	-	-	-	-	-	-	.	.	.	.	.
